High-throughput results from PubChem BioAssay.
Compounds with a hit are over-represented: about 11% of the library has one in this group of screens.
ALDH1A1 block: qHTS Assay for Inhibitors of Aldehyde Dehydrogenase 1 (ALDH1A1) | Potency, µM (series often up to 75.3 µM), hits mostly inhibitors | AID 1030, 2008 | Purified ALDH1A1, NADH fluorescence, propionaldehyde substrate | 220,000 compounds, 7.3% hits
Target sequence (P00352 whole entry, looked up): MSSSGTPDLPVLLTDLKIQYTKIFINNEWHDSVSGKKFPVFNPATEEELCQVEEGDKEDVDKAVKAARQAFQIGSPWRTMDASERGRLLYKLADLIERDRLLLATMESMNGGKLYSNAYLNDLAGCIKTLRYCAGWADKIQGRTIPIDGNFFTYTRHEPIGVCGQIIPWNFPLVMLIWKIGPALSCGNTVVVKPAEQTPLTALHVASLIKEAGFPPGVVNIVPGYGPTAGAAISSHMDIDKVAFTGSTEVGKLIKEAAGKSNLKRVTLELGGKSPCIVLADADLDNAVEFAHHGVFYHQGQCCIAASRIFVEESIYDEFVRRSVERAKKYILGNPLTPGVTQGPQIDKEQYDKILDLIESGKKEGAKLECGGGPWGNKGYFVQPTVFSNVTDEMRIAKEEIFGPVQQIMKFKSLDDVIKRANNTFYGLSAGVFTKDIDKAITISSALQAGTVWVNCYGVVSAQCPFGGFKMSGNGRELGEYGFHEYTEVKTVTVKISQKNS
HPGD inh: qHTS Assay for Inhibitors of HPGD (15-Hydroxyprostaglandin Dehydrogenase); 150,000 compounds, 4.3% hits; purified HPGD, NADH fluorescence kinetic, PGE2 substrate; Potency, µM, hits mostly inhibitors
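20 nM HPGD preincubated 15 min at room temperature with compound in 50 mM Tris-HCl pH 8, 0.01% Tween 20. Started with 1 mM NAD+ and 30 uM prostaglandin E2; NADH fluorescence (360/450 nm) read 5 times over 30-s intervals, last minus first.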
PNC inhibitor: High Content Assay for Compounds that inhibit the Assembly of the Perinucleolar Compartment. PC3M PTB-GFP, PNC prevalence imaging, 16 h; stronger effect = lower value. activity change (PNC), negative = inhibition, % at 10 µM. 140,000 compounds, 3.1% hits;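 active = readout at or below -70, meaning at least 70% loss of cells showing the perinucleolar compartment, a nuclear body marking cancer cells; inconclusive = readout between -30 and a set limit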
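PC3M cells stably expressing PTB-GFP, 750–1000 cells/well, treated 16 h at 37 °C with compound (23 nl of library stock), in duplicate. After paraformaldehyde fixation and Hoechst stain, imaged at 20x; PNC prevalence scored by image analysis.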
Hits are given with their value; n = inactive; u = inconclusive; x = not tested or not shown; [ ] = dose if it differs, or a comment. Unless noted, calls follow the shape of the dose curve; as a rule, active = well fitted inhibition curve with a large enough effect (not every such curve was filed as active); inconclusive = small, poorly fitted or top-dose-only effect, or another doubt; inactive = no such curve, though single readings can be large or run the other way.

SMILES	ALDH1A1 block	HPGD inh	PNC inhibitor
O=C(/C=C/c1ccccc1)c1ccc(O)cc1O	u	16µM	x
Cc1cccc(NC(=S)N(CCN2CCOCC2)Cc2ccccc2F)c1	n	x	x
COc1ccccc1C(=O)N1CCN(Cc2ccc3c(c2)OCO3)CC1	n	n	n
O=c1[nH]c(SCc2c(Cl)cccc2Cl)nc2ccccc12	n	x	x
COc1ccc(CCN2C(=O)C(Oc3ccccc3)C2c2ccc3c(c2)OCO3)cc1 (stereo unspecified)	n	n	n
O=C(N/N=C/c1cccc(Oc2ccc([N+](=O)[O-])cc2[N+](=O)[O-])c1)c1cncc(Br)c1	n	n	u
O=C(CNc1cccc(C(F)(F)F)c1)N/N=C/c1ccccc1C(=O)O	n	x	x
C=CCSc1nc2ccccc2n1S(=O)(=O)c1ccc(C)cc1	n	n	u
Cn1c(=O)cc(SCC(=O)Nc2ccc3c(c2)OCO3)c2ccccc21	n	x	u
Cc1ccc(CN2CN(S(=O)(=O)c3cccs3)c3nc4ccccc4nc32)cc1	u	n	n
CN(C)Cc1nc2ccccc2c(=O)n1Cc1nc(-c2cc3ccccc3o2)cs1	n	n	n
CC[C@H](C)C(C(=O)N1CCN(C(=O)OC(C)(C)C)CC1)n1cc(C(Cc2ccc(O)cc2)NC(=O)OC(C)(C)C)nn1 (stereo partly specified)	n	x	x
Nn1cnc2c([nH]c3ccccc32)c1=O	u	n	n
COc1ccccc1CNC(=O)c1cccc(-c2ccccc2OC)n1	32µM	7.9µM	x
CCO[C@@H]1OC(C(=O)N2CCCCCCC2)=C[C@H](c2ccc(C(F)(F)F)cc2)[C@H]1CCCO	n	x	x
COc1ccc(C(C)=O)cc1COC(=O)CCCN1C(=O)c2ccccc2C1=O	3.55µM	x	x
N#Cc1cccc(NC(=O)N2CCCC3(CCN(C(=O)c4csnn4)CC3)C2)c1	n	n	x
O=C(O)C1CC=CCC1C(=O)Nc1ccccc1Cl (stereo unspecified)	n	n	n
CCOC(=O)c1nn(-c2ccc3c(c2)OCO3)cc1O	u	u	n
CSCC[C@@H]1NC(=O)C/C=C\[C@@H](C)COC(=O)[C@@H](C)COC1=O	n[13.5 µM]	x	x
O=C(c1ccco1)N1CCN(c2cc(N3CCOCC3)c(F)cc2[N+](=O)[O-])CC1	n	x	x
Cn1cnnc1SCC(=O)c1cc2ccccc2oc1=O	10µM	u	n
CCSc1nc(-c2cccs2)nc2ccccc12	n	x	x
COc1ccccc1CNc1nc(-c2ccc3c(c2)OCO3)nc2ccccc12	n	x	x
Cc1cccc(C2(c3cccc(C)c3)CC2C(=O)NCC2CCCO2)c1 (stereo unspecified)	n	n	n
SMILES	ALDH1A1 block	HPGD inh	PNC inhibitor
Cn1c(=O)c2sccc2n2c(CCCC(=O)NCc3ccc4c(c3)OCO4)nnc12	n	n	-100
c1ccc(Cn2c(CN3CCCC3)nc3ccccc32)cc1	n	n	u
COCCn1c(SCC(=O)c2ccccc2)nc2ccccc2c1=O	18µM	x	x
C=C(CCC12O[C@H](C(=O)O)[C@@](O)(C(=O)O)[C@](C(=O)O)(O1)[C@H](OC(=O)/C=C/[C@@H](C)C[C@@H](C)CC)[C@H]2O)[C@@H](OC(C)=O)[C@H](C)Cc1ccccc1	n	n	x
O=S(=O)(c1cccs1)N1CCCc2cccc(O)c21	u	13µM	u
COc1ccccc1NC(=O)CN1C(=O)CCS(=O)(=O)c2ccccc21	n	n	u
Cc1ccc(NC(=O)CSc2n[nH]c(C)c2[N+](=O)[O-])cc1	n	n	n
CCN(CC)c1ccc(NC(=O)c2ccccc2F)cc1S(=O)(=O)Nc1ccccc1OC	4.5µM	14µM	n
CCCc1cc(=O)[nH]c(SCC(=O)NC(=O)OCC)n1	n	n	u
CCn1c(C)c(C(C)=O)c(N2CCCCC2)nc1=S	n	n	n
CCCOc1ccc(C(=O)c2nc3c(n2O)CCCC3)cc1	n	n	n
CC(C)(C)c1ccc(/C=C/C(=O)Nc2ccncc2)cc1	n	u	n
COc1ccc(N(CC(=O)NCc2cccnc2)S(=O)(=O)c2ccc(C)c([N+](=O)[O-])c2)cc1	n	x	x
O=C(NCCO)/C(=C\c1ccc(Br)cc1)NC(=O)c1cccs1	n	n	n
Cc1cccc2cc(-c3nc4c(C)cccn4c3NCc3ccco3)c(=O)[nH]c12	20µM	n	n
Cc1cc(C)nc(SCC(=O)NC2=NC(=O)C(C)S2)n1 (stereo unspecified)	22.4µM	u	u
CC1(C)OC2CC3C4CC(F)C5=CC(=O)C=CC5(C)C4C(O)CC3(C)[C@]2(C(=O)CO)O1 (stereo partly specified)	n	n	x
CCOC(=O)C1(CC2CCCCO2)CCN(S(=O)(=O)c2ccc(OC)cc2)CC1 (stereo unspecified)	n	x	x
O=C(NC1CCCc2ccccc21)c1cncc(Br)c1 (stereo unspecified)	n	n	n
COc1nnc(-c2ccc(N3CCCCC3)c(NC(C)=O)c2)c2ccccc12	n	n	n
O=C1Cc2ccccc2C(c2ccccc2)N1 (stereo unspecified)	n	n	n
O=C(N/N=C1\CC2CC=CC12)c1ccc(COc2ccccc2)cc1 (stereo unspecified)	n	22µM	n
O=C(OCCN1C(=O)c2ccccc2C1=O)c1ccccc1	n	x	x
O=c1[nH]c(CN2CCOCC2)nc2ccccc12	n	x	x
Clc1ccc(CSc2nnc([C@@H]3CCCN3)o2)cc1Cl	n	n	n
SMILES	ALDH1A1 block	HPGD inh	PNC inhibitor
COc1ccc(S(=O)(=O)Nc2ccc(S(=O)(=O)N3CCCCC3)cc2)cc1C	4µM	n	n
O=c1ccc(Oc2nc(N3CCCCC3)nc(N3CCCCC3)n2)n[nH]1	u	n	-100
CC(C)[C@H](Nc1ccc(S(=O)(=O)N2CCOCC2)cc1[N+](=O)[O-])C(=O)OCC(=O)N(C(C)C)C(C)C	u	n	n
Cc1cccc(N2CCN(C(=O)CCS(=O)(=O)c3ccc(Br)cc3)CC2C)c1 (stereo unspecified)	n	x	x
COc1ccc(CCNC(=O)CCCN2C(=O)c3ccccc3C2=O)cc1	14µM	x	x
COc1ccc(OC)c(C2=Nn3c(nnc3-c3ccncc3)SC2)c1	n	n	x
CCCc1cc(=O)n2[nH]c(C)cc2n1	n	n	n
NC(=O)CC[C@H](NC(=O)c1ccc(F)cc1)C(=O)OCC(=O)Nc1c(F)c(F)c(F)c(F)c1F	n	n	-92
C=CCn1c(=S)[nH]c2sccc2c1=O	32µM	x	x
CC(C)(C)c1[nH]nc2c1C(c1ccc(OC(=O)c3ccco3)cc1)C(C#N)=C(N)O2 (stereo unspecified)	4.47µM	n	n
CCOc1ccccc1NC(=O)CSc1nnc(-c2ccccn2)n1Cc1ccco1	u	n	-82
COc1ccc(N(C(=O)c2ccccc2OC(C)=O)C(C)C2CC2)cc1 (stereo unspecified)	n	n	n
COc1ccccc1/C=C/C=N/N1CCN(Cc2cccc3ccccc23)CC1	n	n	n
CC1CCN(C(=O)c2ccc(N(C)S(C)(=O)=O)cc2)CC1	n	14.1µM	u
CCOc1cc(/C=C2/NC(=O)NC2=O)cc(Br)c1OCc1ccc(C(=O)O)cc1	n	x	x
CCN(CC)CCNC(=O)c1ccc(NC(=O)c2cccc(S(=O)(=O)Nc3ccc(C)cc3)c2)cc1	n	x	x
COc1ccccc1NCC(=O)Nc1cc(S(=O)(=O)N2CCOCC2)ccc1N1CCOCC1	n	x	x
COc1ccc(S(=O)(=O)Nc2ccc(S(=O)(=O)N3CCCCC3)cc2)cc1	0.35µM	n	n
CCCCc1ccc(CC(=O)O)cc1	14µM	32µM	u
C=C1C2CC[C@]3(CCC4[C@@]5(C)CCC[C@@]4(CN(CCO)C5)[C@@H]3C2)[C@@H]1O (stereo partly specified)	n	n	x
COc1cc(NC(=O)c2ccc3c(=O)n(Cc4ccco4)c(=S)[nH]c3c2)cc(OC)c1OC	1.3µM	n	n
Nc1ccnn1Cc1ccncc1	n	x	x
CC1=NN(c2ccc(Cl)cc2)C(=O)C1C(c1cccc(O)c1)c1c(C)[nH]n(-c2ccc(Cl)cc2)c1=O (stereo unspecified)	4µM	25µM	n
